According to PubChem BioAssay AID2012 (Sanford-Burnham Center for Chemical Genomics, 2009):
About 2,700 (0.93%) of roughly 290,000 compounds were called active. The sample holds actives, similar compounds and a random draw of the others, so the mix is not that of the screen. How the calls were made is not given here.

Target: Eukaryotic translation initiation factor 4H (Homo sapiens) (UniProt Q15056)
Test: eIF4H binding inhibition – biochemical, uHTS, fluorescence polarization, translation initiation inhibitor project, primary screen (AID 2012);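 further: calls also rest on retests at 20 µM and on dose response follow-up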
Details: eIF4H fluorescence polarization binding assay, stronger effect = higher value

| Structure (SMILES) | inhibition (at 35 µM) | inhibition (confirmation average, at 20 µM) [%] |
| --- | --- | --- |
| COc1ccc(CC(NC(C)=O)C(=O)NC2CCN(C(=O)c3ccc(Cl)cc3)CC2)cc1 (configuration not stated) | -0.5% (inactive) | – |
| NC(=O)c1c(NC(=O)CSc2nc(N)cc(=O)[nH]2)sc2c1CCCC2 | 15.5% (inactive) | – |
| CN1CCN(C(=O)C(=O)c2cn(CC(=O)N3CCCC3)c3ccccc23)CC1 | -7.2% (inactive) | – |
| CS(=O)(=O)Nc1ccccc1N=C(c1ccccc1)c1ccccc1 | 1.1% (inactive) | – |
| Cc1cc(=O)n2[nH]c(-c3cccc(Cl)c3)cc2n1 | -7.1% (inactive) | – |
| O=C(/C=C/c1ccco1)Nc1cccc(-c2nc3ccccc3[nH]2)c1 | -7.2% (inactive) | – |
| Oc1ccc(N=Cc2c(O)ccc3ccccc23)cc1 | 19% (inactive) | – |
| CCc1ccc(NC(=O)CN2CCC(C(=O)c3ccc(OC)cc3)CC2)cc1 | -2.2% (inactive) | – |
| CS(=O)(=O)N1CCc2cc(C(=O)Nc3ccccc3Br)ccc21 | -0.6% (inactive) | – |
| O=C(CN1C(=O)C2C3C=CC(C3)C2C1=O)NCCc1ccccc1Cl (configuration not stated) | -10.5% (inactive) | – |
| COc1ccc(-n2c(-c3ccc(OC)c(OC)c3)n[nH]c2=S)cc1 | 7.7% (inactive) | – |
| Cc1cc2ccccc2n1CCC(=O)O | 52.4% (active) | 80.5 |
| CC(=O)c1ccc(N2CCN(C(=O)C3CCN(S(=O)(=O)c4ccc5c(c4)CC(C)N5C(=O)C4CC4)CC3)CC2)cc1 (configuration not stated) | -9.3% (inactive) | – |
| CCCCSCCCNC(=O)C1CCC(CNS(=O)(=O)c2ccc(NC(C)=O)cc2)CC1 (configuration not stated) | 2.4% (inactive) | – |
| Cc1nnc(N(Cc2ccco2)C(=O)c2ccno2)s1 | 55.4% (active) | – |
| Cc1cc(C)n(Cc2cnc(N3CCOCC3)s2)n1 | -7.9% (active) | 107 |
| COc1ccc(OC)c(S(=O)(=O)n2c([N+](=O)[O-])cnc2C)c1 | -9.3% (inactive) | – |
| NS(=O)(=O)c1ccc(NC(=O)COC(=O)c2ccc(Cl)nc2)cc1 | 7.6% (inactive) | – |
| O=C(NCc1ccccn1)c1cc(-c2ccccc2Cl)on1 | -3.2% (inactive) | – |
| COc1cc2c(cc1OC)CN(C(=O)c1cc(S(=O)(=O)N3CCCCC3)ccc1Cl)CC2 | -13.7% (inactive) | – |
| Nc1ncc(CN2CCCC(C(=O)Nc3ccc(-c4ccco4)cc3)C2)cn1 (configuration not stated) | -17.3% (inactive) | – |
| COc1cccc(NC(=O)C2CCCN(c3ncnc4c3nc3n4CCCCC3)C2)c1 (configuration not stated) | 2.9% (inactive) | – |

| Structure (SMILES) | inhibition (at 35 µM) | inhibition (confirmation average, at 20 µM) [%] |
| --- | --- | --- |
| Cc1ccc(CS(=O)(=O)CCC(=O)NCc2ccc(F)cc2)cc1 | -4.5% (inactive) | – |
| Cc1cc(S(=O)(=O)N2CCOCC2)ccc1OCC(=O)N1CCOCC1 | -9.8% (inactive) | – |
| CCOc1ncccc1C(=O)NCCc1ccc(OC)cc1 | -1.9% (inactive) | – |
| O=S(=O)(c1ccc(Br)cc1)c1nc(-c2ccccc2)oc1N1CCOCC1 | -5.9% (inactive) | – |
| c1ccc(CCC2=NCCn3cccc32)cc1 | 61.9% (active) | – |
| COc1cc(/C=N/NC(=O)c2cc(C)n(-c3ccc(F)cc3)c2C)cc(OC)c1O | 0.7% (inactive) | – |
| CCCN(c1ccc(C)cc1)c1nc(=O)c2cccnc2s1 | 91.1% (active) | – |
| CCCCOC(=O)c1[nH]c(C)c(C(=O)OC)c1C | 4.8% (inactive) | – |
| Cc1c(C2=CCN(S(=O)(=O)c3ccc(Cl)cc3)CC2)c2ccccc2n1C | 91.5% (active) | 99.6 |
| Cc1cc(F)ccc1S(=O)(=O)N1CCCOC1CNC(=O)C(=O)NCCC1=CCCCC1 (configuration not stated) | -0.8% (inactive) | – |
| O=C(N/C(=C\c1ccc([N+](=O)[O-])cc1)C(=O)N1CCOCC1)c1cccc(Br)c1 | 7.9% (inactive) | – |
| O=c1nc(N/N=C/c2ccco2)cn[nH]1 | 76.3% (active) | 73.4 |
| O=C(NCCCc1ccccc1)C(=O)NCC1OCCN1S(=O)(=O)c1ccccc1 (configuration not stated) | -4.1% (inactive) | – |
| O=S1(=O)CCN(Cc2ccccc2Cl)CC1 | 56.9% (active) | 81.5 |
| O=C(c1cc(S(=O)(=O)N2CCOCC2)ccc1Cl)N1CCOCC1 | -2.4% (inactive) | – |
| CCc1nnc(NC(=O)Cc2cccs2)s1 | 19.2% (inactive) | – |
| C=CCN1C(=O)C2(OCCCO2)c2cccc(Cl)c21 | 0.1% (inactive) | – |
| CNC(=O)c1sc(Nc2ccc(OCc3ccccc3)cc2)nc1C | 8% (inactive) | – |
| Cn1c(-c2ccco2)nc2cc3ccccc3cc21 | 4.9% (inactive) | – |
| O=S(=O)(Oc1ccccc1C(=S)N1CCOCC1)c1ccc(Cl)cc1 | 1% (inactive) | – |
| Cc1ccc(S(=O)(=O)NC(=O)c2cccc(C)c2)cc1 | -5% (inactive) | – |
| CN1/C(=c2/s/c(=C3/C(=O)N(c4ccccc4)NC3=Nc3ccccc3)n(C)c2=O)C(C)(C)c2ccccc21 | 75.5% (active) | – |

| Structure (SMILES) | inhibition (at 35 µM) | inhibition (confirmation average, at 20 µM) [%] |
| --- | --- | --- |
| CC(=O)NC(Cc1ccc(F)c(F)c1)C(=O)NC1CCN(C(=O)c2ccc(C)cc2)CC1 (configuration not stated) | -14.2% (inactive) | – |
| N#CC1=C(N)Oc2c(sc3ccccc23)C1c1ccco1 (configuration not stated) | 74% (active) | – |
| COc1ccc(OC)c(C(O)c2nc3ccccc3n2C)c1 (configuration not stated) | -3.8% (inactive) | – |
| Cc1c(CC(=O)N2CCN(C(=O)C3COc4ccccc4O3)CC2)c(=O)oc2c(O)c(O)ccc12 (configuration not stated) | 61% (active) | 103 |
| Cc1ccc(C2Nc3cccc4cccc(c34)N2)cc1 | 41% (inactive) | – |
| COC(=O)c1ccc(COc2ccc(/C=C/C(=O)c3ccc(OC)c(CSCC(=O)O)c3)cc2OC)cc1 | 81% (active) | 68.7 |
| C=CCOc1cccc(CNCc2cccnc2)c1 | 10.5% (inactive) | – |
| Cc1ccc(Cn2c(C)nc3c(c2=O)c2nc4ccccc4nc2n3Cc2ccco2)cc1 | 18% (inactive) | – |
| COc1ccccc1C(=O)COC(=O)CNS(=O)(=O)c1ccc(NC(C)=O)cc1 | -9.9% (inactive) | – |
| O=C(CNC(=O)C1COc2ccccc2O1)N/N=C/c1cc(Br)c(O)c(Br)c1 (configuration not stated) | 7.4% (inactive) | – |
| CC(Oc1cc2oc(=O)c3c(c2cc1Cl)CCCC3)C(=O)NCc1ccncc1 (configuration not stated) | -3.9% (inactive) | – |
| CC(/C=N/NC(=O)c1cc(-c2ccc3ccccc3c2)n[nH]1)=C\c1ccco1 | 66.1% (inactive) | -19.6 |
| NC(=O)CN1CCCC1c1ccc2c(c1)OCCO2 (configuration not stated) | 4.2% (inactive) | – |
| CCOc1c(OC)cccc1C(=O)NCC1(c2ccccc2)CCCC1 | -6% (inactive) | – |
| COc1ccccc1C(=O)N(Cc1ccc(C)o1)C1CCS(=O)(=O)C1 (configuration not stated) | -6.1% (inactive) | – |
| CSc1ncc(C(=O)NCCCc2ccccc2)c(C)n1 | -7.3% (inactive) | – |
| O=C(NCc1ccco1)/C(=C/c1ccco1)NC(=O)c1ccccc1 | 3.9% (inactive) | – |
| COc1cc2c(cc1OC)C(C)N(S(=O)(=O)c1cnc(Cl)c(Cl)c1)CC2 (configuration not stated) | 1.8% (inactive) | – |
| CCN(CC)S(=O)(=O)c1ccc(N2CC(C(=O)NCc3cccnc3)CC2=O)cc1 (configuration not stated) | -0.4% (inactive) | – |
| Cc1ccc(C)c(SCc2nc3sc(C(=O)O)c(C)c3c(=O)[nH]2)c1 | 2.9% (inactive) | – |
